Screen size: about 360,000 compounds; about 9,100 (2.5%) were called active. Inconclusive results (about 4%) are left out. Rule as the data show it: active = max response below about -50%; inconclusive = no clear call, values can overlap the other calls; inactive = above that. What follows is part of a selection rich in actives, with near analogues and random picks from the rest.
target: D(3) dopamine receptor (Homo sapiens) (UniProt P35462); assay: qHTS of D3 Dopamine Receptor Antagonist: qHTS; settings: D3R cells, DiscoveRx beta-arrestin luminescence, antagonist mode; hits give low values
In short: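 Cells expressing the human receptor were seeded at 1500 cells/well, incubated overnight at 37 degrees C in 5% CO2, then exposed to library compounds with dopamine controls for 90 minutes at 37 degrees C before luminescent detection.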
% is scaled to controls: 0 for no effect and ±100 for the full control effect.

D(3) dopamine receptor (Homo sapiens), sequence (P35462 whole entry, looked up): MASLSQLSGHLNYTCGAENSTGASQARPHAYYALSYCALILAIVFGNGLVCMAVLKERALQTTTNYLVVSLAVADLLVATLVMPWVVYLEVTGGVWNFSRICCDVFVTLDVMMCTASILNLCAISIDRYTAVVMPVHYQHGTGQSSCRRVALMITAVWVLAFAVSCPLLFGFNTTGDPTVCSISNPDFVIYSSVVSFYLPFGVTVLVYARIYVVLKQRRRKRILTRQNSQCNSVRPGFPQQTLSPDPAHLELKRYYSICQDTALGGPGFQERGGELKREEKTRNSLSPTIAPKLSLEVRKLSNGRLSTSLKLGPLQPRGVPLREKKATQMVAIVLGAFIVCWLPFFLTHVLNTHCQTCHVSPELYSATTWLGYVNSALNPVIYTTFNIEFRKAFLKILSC

| Compound | max response, negative = inhibition |
| --- | --- |
| COc1ccc(OC)c(NC(=O)c2sc3nc(C)cc(C)c3c2N)c1 | 22.5% (inactive) |
| COc1ccccc1NC(=O)CN1CCN(S(=O)(=O)c2ccc(Br)cc2)CC1 | -9.35% (inactive) |
| COc1cccc(S(=O)(=O)NCc2ccc(C(=O)NCc3ccccn3)cc2)c1 | 8.72% (inactive) |
| CCOc1ccc(S(=O)(=O)NCCC(=O)NCC2CCCO2)cc1 (stereo unspecified) | 20.2% (inactive) |
| COC(=O)[C@@]1(Cc2ccc(OC)cc2)[C@H]2c3cc(C(=O)N4CCCC4)n(Cc4ccc(OC(F)(F)F)cc4)c3C[C@H]2CN1C(=O)c1ccccc1 | 20.3% (inactive) |
| CSc1ccc(CN2CCC2(C)C(=O)NCc2ccccc2Br)cc1 (stereo unspecified) | 33.4% (inactive) |
| CCOC(=O)c1cnc(-n2nc(C)cc2C)nc1NNc1cc(C)nc(-c2ccccc2)n1 | -53.4% (active) |
| CC(C)(C)Cc1c(C2CCCCC2)nc2ccc(Br)cn12 | 20.9% (inactive) |
| CC(=O)N1C[C@@H](CO)[C@@H](N(C)C(=O)c2ccco2)C[C@H]1c1ccccc1 | 0% (inactive) |
| CCOC(=O)C1CCCN(C(=O)/C=C/c2ccc(OC)cc2)C1 (stereo unspecified) | -24.9% (inactive) |
| Cc1cc(NC(=O)CCN2CCN(Cc3ccccc3)CC2)ccc1Br | -20.3% (inactive) |
| O=C(Nc1ccc(Cl)cc1)C1Cc2c(-c3ccc4c(c3)OCO4)ccnc2O1 (stereo unspecified) | -10.5% (inactive) |
| Cc1ccc(OCCCCN2CCCCC2)c(Br)c1 | -102% (active) |
| CC(=O)Nc1ccc(Nc2c([N+](=O)[O-])cc(S(C)(=O)=O)cc2[N+](=O)[O-])cc1 | -15.9% (inactive) |
| Cc1ccc([C@H]2N[C@]3(CCCN(CC4CCCCC4)C3=O)[C@H]3C(=O)N(Cc4ccccc4)C(=O)[C@@H]23)cc1 | 0.653% (inactive) |
| CCNC(=O)C1(C)CCCN(C(=O)c2ccc3ccccc3n2)C1 (stereo unspecified) | 0% (inactive) |
| COc1ccccc1NC(=O)C(CC(=O)O)Cc1cc(C)cc(C)c1 (stereo unspecified) | -7.58% (inactive) |
| O=C1c2ccccc2-c2ccccc2NC1O (stereo unspecified) | 0% (inactive) |
| Cc1ccc(Sc2cc(C(=O)c3ccccc3C(=O)O)ccc2[N+](=O)[O-])cc1 | -21.4% (inactive) |
| C/C(=N\NC(=O)c1ccc(C)cc1)C1C(=O)c2ccccc2C1=O | -89.4% (active) |
| CC(Nc1nc(N2CCN(CCO)CC2)nc2ccccc12)c1ccccc1 (stereo unspecified) | 0% (inactive) |
| Cc1c(C(=O)NCC(c2ccco2)N2CCCC2)oc2ccc(Cl)cc12 (stereo unspecified) | -65.1% (active) |
| O=C(Nc1cccc(Cl)c1)c1cc([N+](=O)[O-])ccc1N1CCN(CCO)CC1 | -13.4% (inactive) |

| Compound | max response, negative = inhibition |
| --- | --- |
| CCc1nc2c(OCCOc3ccccc3)cccn2c1N(C)C(=O)c1ccccc1F | 14.9% (inactive) |
| Cc1ccc(NC(=S)N(CCCN2CCCC2)Cc2cccn2Cc2ccc(Cl)cc2)cc1 | -19% (inactive) |
| COC(=O)c1cc(NC(=O)Cc2ccccc2[N+](=O)[O-])ccc1Cl | -7.17% (inactive) |
| O=S1(=O)CC(N2CCN(c3ccccn3)CC2)CN1Cc1ccc(F)cc1 (stereo unspecified) | 7.7% (inactive) |
| CCC(=O)N1CCCC1(C)C(=O)Nc1ccc2c(c1)CCN2C(C)=O (stereo unspecified) | 19.1% (inactive) |
| COc1ccc(CN2CC(C(=O)NCCN3CCN(c4ccccc4F)CC3)CC2=O)cc1 (stereo unspecified) | -22.6% (inactive) |
| COc1ccc(C(CNC(=O)c2ccc(OCc3cscn3)cc2)N2CCCC2)cc1 (stereo unspecified) | -19.8% (inactive) |
| CC1=C(C(=O)N2CCOCC2)CC(CC(=O)NCCCN(C)C)C(=O)N1Cc1ccc(C(C)(C)C)cc1 (stereo unspecified) | 35.5% (inactive) |
| Nc1[nH]c(C(=O)c2ccccc2)c(-c2ccc(Br)cc2)c1C(=O)NC1CC1 | 6.89% (inactive) |
| CN(c1ccc(C(=O)N2CCc3ccccc3C2)cc1)S(C)(=O)=O | 30.4% (inactive) |
| CCOP(=O)(OCC)C(Cc1ccccc1)N=C(c1ccccc1)c1ccccc1 (stereo unspecified) | -6.96% (inactive) |
| CCCCC[C@@H]1C=C(C(=O)OCC)[C@H](c2ccccc2)N1S(=O)(=O)c1ccc(C)cc1 | 0% (inactive) |
| O=C1CCN(CCc2ccccc2)CCN1CCOc1ccccc1 | -8.76% (inactive) |
| O=C(CN1CCCCC1)Nc1ccccc1C(=O)NC1CC1 | 18.3% (inactive) |
| CCCCC(=O)N(c1ccc(OC)cc1)C1C=CS(=O)(=O)C1 (stereo unspecified) | -109% (active) |
| Cc1nonc1C(=O)N/N=C/c1ccc(O)cc1 | 20.2% (inactive) |
| Cc1ccc(CN2CCN(c3ncccn3)CC2)c(C)c1 | -14.2% (inactive) |
| COc1ccc(NC(=O)C2Cc3c(-c4ccc(Cl)cc4)ccnc3O2)cc1 (stereo unspecified) | 28.4% (inactive) |
| NC(=O)C1(Nc2ccccc2Cl)CCCC1 | -22% (inactive) |
| O=C(CSc1nnnn1-c1ccccc1)NCc1ccco1 | -1.61% (inactive) |
| COC(=O)[C@]12CCCCC=C1N(Cc1ccc(Cl)cc1Cl)C(=O)[C@H](CC(=O)NCc1cccc3ccccc13)C2 | -15.1% (inactive) |
| Cc1cc(C)n2c(NCc3ccccc3)c(CC(C)C)nc2n1 | 5.03% (inactive) |
| COc1ccccc1-c1cc2nc(NCc3cccc(Cl)c3)ccn2n1 | 7.72% (inactive) |

| Compound | max response, negative = inhibition |
| --- | --- |
| O=C(NCC1CCC(C(=O)O)CC1)OCc1ccccc1 (stereo unspecified) | 22% (inactive) |
| Cc1ccc(S(=O)(=O)N2C[C@@H](C)[C@]3(C2)[C@H](O)[C@H](OC(=O)NCc2ccccc2)C[C@H]2C(=O)N(c4ccccc4)C(=O)[C@H]23)cc1 | 18.6% (inactive) |
| Cc1cccc(NC(=S)NCc2ccc3[nH]c4c(c3c2)CCCC4)c1 | -3.36% (inactive) |
| CN1CCN(CCCCOc2ccccc2-c2ccccc2)CC1 | -71% (active) |
| O=C(COC(=O)c1ccc(S(=O)(=O)N2CCCCCC2)cc1)Nc1ccccc1C(F)(F)F | -1.68% (inactive) |
| Cc1ccccc1C(OCCN(C)C)C1CCCCC1 (stereo unspecified) | -100% (active) |
| CCCCN(C)CCC(=O)Nc1ccc(Cl)cc1 | -52.6% (active) |
| COc1ccc(NC2CCCN(C(=O)c3ccccc3-c3ncc[nH]3)C2)cc1 (stereo unspecified) | -2.79% (inactive) |
| Cn1c(CNC(=O)c2ccco2)nnc1SCC(=O)N1CCN(c2ccccc2)CC1 | 9.96% (inactive) |
| OC[C@@H]1CN(Cc2cccs2)C[C@H](n2cnc3c(Nc4ccccc4)ncnc32)O1 | -4.85% (inactive) |
| CCOc1ccc(CNC(=O)CCC(=O)N2CCSc3ccccc32)cc1 | 10.8% (inactive) |
| CCn1c(SCC(=O)NCC2CCCO2)nc2ccccc21 (stereo unspecified) | 1.46% (inactive) |
| Cc1cc(-n2nc(C)cc2C)n2ncc(-c3ccccc3)c2n1 | 17.7% (inactive) |
| CC(=O)NC(c1ccccc1)c1nc(-c2ccccc2C)cs1 (stereo unspecified) | -13.7% (inactive) |
| C[C@@H]1CN([C@@H](C)CO)C(=O)CCCn2nncc2CO[C@H]1CN(C)C(=O)Nc1ccc(C(F)(F)F)cc1 | -16.1% (inactive) |
| N#Cc1cccc(NC(=O)C2CCCN(C(=O)c3ccc(Cl)cc3)C2)c1 (stereo unspecified) | 0.782% (inactive) |
| COC(=O)C(C)n1cnc2c(nnn2-c2ccc(F)cc2)c1=O (stereo unspecified) | 0% (inactive) |
| CCCCCc1c(-c2cccc(Br)c2)ncn1CCc1ccccc1OC | 19.8% (inactive) |
| COC(=O)c1cccc(NC(=O)CN2CCC(NC(=O)c3cc(OC)c(OC)c(OC)c3)CC2)c1 | 24% (inactive) |
| COC(=O)[C@]12CCCCC=C1N(CCC1=CCCCC1)C(=O)[C@H](CC(=O)NCC1CCCCC1)C2 | 25.3% (inactive) |
| O=C(COc1ccccc1[N+](=O)[O-])NC1CC1 | 16.3% (inactive) |
| COc1ccccc1CNC(=O)CCCN1C(=O)NC2(CCCC2)C1=O | -13.5% (inactive) |
| O[C@@H]1C[C@H](c2ccccc2)N(Cc2cccs2)C[C@H]1n1cc(C2CC2)nn1 | 2.45% (inactive) |

| Compound | max response, negative = inhibition |
| --- | --- |
| COC(=O)c1ccc(CN2CCC(CO)(Cc3ccc(OC)cc3)CC2)cc1 | -62.3% (active) |
| COc1cc(C(CCN2CCN(c3ccccc3)CC2)c2c(OC)cc(OC)c3ccc(=O)oc23)cc(OC)c1OC (stereo unspecified) | -84.7% (active) |
| O=C(CSc1ccc(Cl)cc1)NC1CC1 | 20.3% (inactive) |
| O=C(NCc1cccnc1)c1cc(C2CCCN(C(=O)C3CCCCC3)C2)on1 (stereo unspecified) | 6.18% (inactive) |
| Cc1cccc(NC(=O)COc2ccc(Br)cc2C)n1 | 2.17% (inactive) |
| O[C@H]1CN(Cc2cccs2)[C@@H](c2ccc(Cl)cc2)C[C@@H]1n1cc(C2CC2)nn1 | 8.97% (inactive) |
| CC(=O)c1ccc(OCC(=O)N(C)C2CCS(=O)(=O)C2)cc1 (stereo unspecified) | -0.617% (inactive) |
| CC1(C)CC(=O)C=C(c2ccc(COC(=O)c3cc(F)cc(F)c3)cc2)C1=O | -13.6% (inactive) |
| CN(Cc1ccccc1F)c1cc2c(c3c1ccn3C)C1CCC2O1 (stereo unspecified) | -29.6% (inactive) |
| CC1CN(CCOc2ccccc2[N+](=O)[O-])CC(C)O1 (stereo unspecified) | -93.5% (active) |
| CC1(C)Cc2ccccc2-c2[nH]c(=S)[nH]c(=O)c21 | -54.5% (active) |
| O=C(Nc1ccc(F)cc1F)N1CCCN(CCOc2ccccc2)CC1 | -70.2% (active) |
| COC(=O)c1ccc(Oc2nc(Nc3ccc(F)cc3)nc(N3CCCC3)n2)cc1 | -22.6% (inactive) |
| Cc1ccccc1NC(=O)Cc1nc(COC(=O)C(C)(C)Oc2ccc(Cl)cc2)cs1 | 24.6% (inactive) |
| Cc1cccc(C(=O)OCC(=O)Nc2sccc2C(N)=O)c1C | 12.4% (inactive) |
| CCCc1c(-c2ccccc2F)ncn1Cc1ccccc1OC | 2.92% (inactive) |
| COc1ccc(/C=C(/NC(=O)c2ccc(C)cc2)c2nc3ccccc3[nH]2)cc1OC | -65.3% (active) |
| O=C1C=C(c2cccc(Cl)c2O)C[C@@H](c2ccc(F)cc2)C1 | -58.3% (active) |
| Nc1ncnc2c1ncn2[C@@H]1O[C@H](C(=O)N2CCCN(Cc3ccccc3F)CC2)[C@@H](O)[C@H]1O | 15% (inactive) |
| COC(=O)[C@]12CCCCC=C1N(Cc1ccc3c(c1)OCO3)C(=O)[C@H](CC(=O)N1CCOCC1)C2 | 6.26% (inactive) |
| CC1CCN(c2ccc([N+](=O)[O-])cc2C(N)=O)CC1 | 10.9% (inactive) |
| Cc1cc(N/N=C\c2ccc(Br)cc2)nc(-n2nc(C)cc2C)n1 | -54.3% (active) |
